Assay results: the supplement of paper PMC11006884
Of roughly 6,500 targets only a part is listed; those with a hit were picked by preference. About 2% of all pairs of compound and target were hits.

Compound: COC(=O)C#Cc1ccccc1 [methyl 3-phenylpropiolate]
Assay: log2 ratio of iodoacetamide-alkyne labeling of the cysteine site, DMSO over compound (competition); higher = stronger covalent engagement of the cysteine by the compound, active = 1 or more
Conditions: 500 µM; treatment time 1 h; system: HEK293T cell lysate
Method in brief: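 Electrophile (500 µM) or vehicle was added to HEK293T lysate (2 mg/mL) for 1 h at ambient temperature before iodoacetamide alkyne labelling (1 h) and click coupling to sCIP-TMT reagents. After pooling, overnight trypsin digestion at 37 °C, streptavidin enrichment and acid elution, peptides were measured by Orbitrap Eclipse LC-MS/MS with FAIMS and quantified in FragPipe. Each cysteine's log2 competition ratio compares mean control-channel with mean compound-channel reporter intensity, control over compound. Data came from duplicate channels across three replicates, excluding cysteines quantified in only one replicate.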

Chain of UniProt Q01082 (Q01082 whole entry, looked up): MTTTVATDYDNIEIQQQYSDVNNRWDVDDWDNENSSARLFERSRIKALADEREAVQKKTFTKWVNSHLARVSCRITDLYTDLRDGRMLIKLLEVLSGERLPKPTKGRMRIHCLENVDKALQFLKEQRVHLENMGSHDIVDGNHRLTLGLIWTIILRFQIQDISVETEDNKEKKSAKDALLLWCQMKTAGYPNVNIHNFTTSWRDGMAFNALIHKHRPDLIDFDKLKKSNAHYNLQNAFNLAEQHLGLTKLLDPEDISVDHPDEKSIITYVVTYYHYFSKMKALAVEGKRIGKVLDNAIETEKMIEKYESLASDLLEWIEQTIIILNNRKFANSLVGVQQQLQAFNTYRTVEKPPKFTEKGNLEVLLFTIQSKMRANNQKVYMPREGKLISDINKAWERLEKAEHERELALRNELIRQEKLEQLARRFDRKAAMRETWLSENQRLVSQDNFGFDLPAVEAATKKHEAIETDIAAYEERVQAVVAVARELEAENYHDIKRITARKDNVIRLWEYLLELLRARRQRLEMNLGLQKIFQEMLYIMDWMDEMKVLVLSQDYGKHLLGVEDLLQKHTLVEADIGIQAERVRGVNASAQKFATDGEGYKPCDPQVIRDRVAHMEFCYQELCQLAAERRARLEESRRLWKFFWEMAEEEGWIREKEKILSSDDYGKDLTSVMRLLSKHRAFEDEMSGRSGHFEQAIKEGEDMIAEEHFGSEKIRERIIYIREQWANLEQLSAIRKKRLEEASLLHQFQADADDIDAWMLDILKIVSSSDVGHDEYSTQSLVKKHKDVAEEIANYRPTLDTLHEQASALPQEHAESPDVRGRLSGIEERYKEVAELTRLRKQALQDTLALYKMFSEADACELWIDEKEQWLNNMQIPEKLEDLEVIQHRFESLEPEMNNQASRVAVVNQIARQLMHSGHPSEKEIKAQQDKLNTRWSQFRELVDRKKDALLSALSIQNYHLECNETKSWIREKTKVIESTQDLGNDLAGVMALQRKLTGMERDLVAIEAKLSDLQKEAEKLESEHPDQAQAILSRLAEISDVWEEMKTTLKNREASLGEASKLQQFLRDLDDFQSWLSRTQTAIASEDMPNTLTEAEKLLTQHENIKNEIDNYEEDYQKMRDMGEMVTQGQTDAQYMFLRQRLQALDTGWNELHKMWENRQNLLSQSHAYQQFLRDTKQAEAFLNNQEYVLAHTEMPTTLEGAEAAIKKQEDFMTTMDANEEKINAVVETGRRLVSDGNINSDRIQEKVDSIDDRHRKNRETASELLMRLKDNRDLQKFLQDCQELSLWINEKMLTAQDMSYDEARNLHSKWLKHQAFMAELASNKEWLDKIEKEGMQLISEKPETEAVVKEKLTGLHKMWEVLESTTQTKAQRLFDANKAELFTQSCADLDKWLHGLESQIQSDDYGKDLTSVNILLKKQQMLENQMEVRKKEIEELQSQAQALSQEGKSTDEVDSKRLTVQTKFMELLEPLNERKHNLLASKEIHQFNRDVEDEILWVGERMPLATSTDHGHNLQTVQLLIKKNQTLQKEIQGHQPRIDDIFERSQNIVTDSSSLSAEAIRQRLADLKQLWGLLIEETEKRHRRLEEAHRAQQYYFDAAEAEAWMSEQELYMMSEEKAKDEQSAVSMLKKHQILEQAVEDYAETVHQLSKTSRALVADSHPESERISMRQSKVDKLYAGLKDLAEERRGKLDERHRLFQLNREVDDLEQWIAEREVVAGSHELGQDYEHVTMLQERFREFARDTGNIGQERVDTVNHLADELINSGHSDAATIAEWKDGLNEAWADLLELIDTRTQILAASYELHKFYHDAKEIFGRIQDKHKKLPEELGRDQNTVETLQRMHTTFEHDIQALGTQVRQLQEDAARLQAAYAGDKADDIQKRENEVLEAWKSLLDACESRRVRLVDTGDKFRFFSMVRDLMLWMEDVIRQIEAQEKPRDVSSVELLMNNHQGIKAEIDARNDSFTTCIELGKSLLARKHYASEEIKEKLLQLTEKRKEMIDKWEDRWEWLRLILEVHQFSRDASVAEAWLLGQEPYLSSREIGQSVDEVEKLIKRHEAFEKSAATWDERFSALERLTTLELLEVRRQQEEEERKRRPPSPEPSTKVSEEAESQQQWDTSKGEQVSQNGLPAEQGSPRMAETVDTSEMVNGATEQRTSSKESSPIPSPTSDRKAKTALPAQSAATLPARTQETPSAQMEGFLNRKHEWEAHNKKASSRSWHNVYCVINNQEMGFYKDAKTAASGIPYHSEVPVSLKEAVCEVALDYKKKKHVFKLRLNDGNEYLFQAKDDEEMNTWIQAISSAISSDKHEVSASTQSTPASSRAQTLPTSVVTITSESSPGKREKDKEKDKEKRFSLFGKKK
Chain of UniProt Q5JTH9 (Q5JTH9 whole entry, looked up): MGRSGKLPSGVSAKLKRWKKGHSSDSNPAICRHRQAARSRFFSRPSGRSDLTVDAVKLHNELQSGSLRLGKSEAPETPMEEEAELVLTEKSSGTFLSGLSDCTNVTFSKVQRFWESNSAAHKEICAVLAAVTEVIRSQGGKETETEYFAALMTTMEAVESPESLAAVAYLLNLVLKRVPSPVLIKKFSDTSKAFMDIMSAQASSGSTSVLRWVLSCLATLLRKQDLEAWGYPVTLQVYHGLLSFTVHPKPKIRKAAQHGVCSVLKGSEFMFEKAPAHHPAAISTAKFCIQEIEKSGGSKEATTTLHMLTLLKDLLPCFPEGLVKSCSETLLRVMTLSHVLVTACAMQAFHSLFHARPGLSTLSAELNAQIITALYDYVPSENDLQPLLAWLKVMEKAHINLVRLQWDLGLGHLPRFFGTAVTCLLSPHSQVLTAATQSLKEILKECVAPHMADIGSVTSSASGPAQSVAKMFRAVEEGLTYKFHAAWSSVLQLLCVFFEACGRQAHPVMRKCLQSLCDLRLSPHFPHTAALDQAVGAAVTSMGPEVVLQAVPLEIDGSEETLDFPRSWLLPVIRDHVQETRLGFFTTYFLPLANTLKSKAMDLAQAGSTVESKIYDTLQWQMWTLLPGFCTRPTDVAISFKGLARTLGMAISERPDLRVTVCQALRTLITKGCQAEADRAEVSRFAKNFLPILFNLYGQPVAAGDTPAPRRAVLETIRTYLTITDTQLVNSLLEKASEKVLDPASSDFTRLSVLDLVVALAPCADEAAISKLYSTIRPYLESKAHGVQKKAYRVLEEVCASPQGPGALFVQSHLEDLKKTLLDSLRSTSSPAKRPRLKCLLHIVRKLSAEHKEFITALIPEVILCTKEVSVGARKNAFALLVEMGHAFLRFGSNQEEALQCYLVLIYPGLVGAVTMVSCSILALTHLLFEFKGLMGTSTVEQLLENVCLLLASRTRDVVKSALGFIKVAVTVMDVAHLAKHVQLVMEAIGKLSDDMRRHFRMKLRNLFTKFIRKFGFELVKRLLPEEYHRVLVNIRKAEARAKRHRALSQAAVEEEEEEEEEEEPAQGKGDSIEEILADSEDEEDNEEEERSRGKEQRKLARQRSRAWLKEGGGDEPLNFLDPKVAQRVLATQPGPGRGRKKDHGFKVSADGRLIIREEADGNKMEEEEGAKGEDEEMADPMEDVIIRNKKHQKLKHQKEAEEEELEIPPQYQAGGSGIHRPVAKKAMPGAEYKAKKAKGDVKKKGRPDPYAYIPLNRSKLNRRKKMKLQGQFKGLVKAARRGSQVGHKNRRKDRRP
Chain of UniProt Q08379 (Q08379 whole entry): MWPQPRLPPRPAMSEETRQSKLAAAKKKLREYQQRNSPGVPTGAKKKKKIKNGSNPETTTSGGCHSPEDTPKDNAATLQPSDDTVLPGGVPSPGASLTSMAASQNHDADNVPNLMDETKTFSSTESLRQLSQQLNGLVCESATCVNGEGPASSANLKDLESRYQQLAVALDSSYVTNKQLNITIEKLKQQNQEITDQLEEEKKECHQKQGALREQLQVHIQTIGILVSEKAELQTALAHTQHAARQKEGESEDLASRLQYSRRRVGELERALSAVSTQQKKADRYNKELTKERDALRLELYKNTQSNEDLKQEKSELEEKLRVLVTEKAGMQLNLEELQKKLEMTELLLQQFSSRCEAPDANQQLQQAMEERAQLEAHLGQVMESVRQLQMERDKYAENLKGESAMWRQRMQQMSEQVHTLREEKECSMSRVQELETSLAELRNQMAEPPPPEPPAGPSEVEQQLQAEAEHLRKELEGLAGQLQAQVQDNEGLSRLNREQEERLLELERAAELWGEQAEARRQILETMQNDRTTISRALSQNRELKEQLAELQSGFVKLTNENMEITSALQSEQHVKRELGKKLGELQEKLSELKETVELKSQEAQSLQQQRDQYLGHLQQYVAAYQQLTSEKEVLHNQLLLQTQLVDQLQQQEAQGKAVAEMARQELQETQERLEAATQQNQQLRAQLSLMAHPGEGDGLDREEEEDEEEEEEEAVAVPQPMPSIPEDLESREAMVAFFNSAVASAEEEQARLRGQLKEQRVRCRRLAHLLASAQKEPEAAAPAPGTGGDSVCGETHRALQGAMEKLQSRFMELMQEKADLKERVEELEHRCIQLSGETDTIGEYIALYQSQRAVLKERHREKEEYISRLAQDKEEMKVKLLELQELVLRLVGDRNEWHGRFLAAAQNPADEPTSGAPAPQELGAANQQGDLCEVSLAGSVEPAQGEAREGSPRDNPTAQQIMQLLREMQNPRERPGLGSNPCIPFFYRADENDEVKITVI
Chain of UniProt Q00796 (Q00796 whole entry, looked up): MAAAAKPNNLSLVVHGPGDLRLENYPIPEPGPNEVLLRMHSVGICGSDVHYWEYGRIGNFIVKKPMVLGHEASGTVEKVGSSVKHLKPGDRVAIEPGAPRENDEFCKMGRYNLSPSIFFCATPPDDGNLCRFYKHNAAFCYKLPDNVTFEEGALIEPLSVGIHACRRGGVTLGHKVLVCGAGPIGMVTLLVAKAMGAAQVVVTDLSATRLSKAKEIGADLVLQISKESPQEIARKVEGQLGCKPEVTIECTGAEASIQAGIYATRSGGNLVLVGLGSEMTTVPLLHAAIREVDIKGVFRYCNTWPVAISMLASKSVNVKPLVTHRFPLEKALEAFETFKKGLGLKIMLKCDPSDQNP
Chain of UniProt P56277 (P56277 whole entry): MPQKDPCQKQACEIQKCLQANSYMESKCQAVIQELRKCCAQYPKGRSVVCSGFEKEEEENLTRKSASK

Target	log2 ratio of iodoacetamide-alkyne labeling
ETFDH C561 (UniProt Q16134)	0.595 (inactive)
SUZ12 C325 (UniProt Q15022)	1.07 (active)
NUMA1 C375 (UniProt Q14980)	-0.109 (inactive)
TLE3 C528 (UniProt Q04726)	1.34 (active)
RPS27A C149 (UniProt P62979)	0.251 (inactive)
SPTBN1 C112 (UniProt Q01082)	0.622 (inactive)
PPP5C C11 (UniProt P53041)	0.16 (inactive)
GOLGA2 C794 (UniProt Q08379)	1.07 (active)
RRP12 C261 (UniProt Q5JTH9)	0.53 (inactive)
UniProt P98164_C4047	0.464 (inactive)
UniProt Q08170_C115	-0.0754 (inactive)
UniProt P55072_C209	0.132 (inactive)
UniProt Q14574_C804	0.812 (inactive)
NUP98 C1590 (UniProt P52948)	0.601 (inactive)
CMC4 C12 (UniProt P56277)	1.14 (active)
THOP1 C682 (UniProt P52888)	0.174 (inactive)
UniProt P61163_C222	0.293 (inactive)
SF3A1 C244 (UniProt Q15459)	0.0803 (inactive)

Target	log2 ratio of iodoacetamide-alkyne labeling
FHL3 C150 (UniProt Q13643)	0.146 (inactive)
ILK C346 (UniProt Q13418)	1.8 (active)
UniProt P68431_C111	0.142 (inactive)
MDC1 C1742 (UniProt Q14676)	0.0644 (inactive)
SUCLG1 C172 (UniProt P53597)	1.72 (active)
UniProt Q13155_C23	1.24 (active)
MIA3 C1513 (UniProt Q5JRA6)	0.31 (inactive)
UniProt P61978_C184	0.0026 (inactive)
MDC1 C128 (UniProt Q14676)	0.14 (inactive)
LMNB2 C212 (UniProt Q03252)	0.214 (inactive)
GSTO1 C32 (UniProt P78417)	2.51 (active)
HNRNPU C497 (UniProt Q00839)	0.211 (inactive)
AARS2 C750 (UniProt Q5JTZ9)	0.846 (inactive)
PMS2 C798 (UniProt P54278)	-0.143 (inactive)
SORD C45 (UniProt Q00796)	-0.0713 (inactive)
PMPCA C466 (UniProt Q10713)	0.00592 (inactive)
PPA1 C114 (UniProt Q15181)	-0.223 (inactive)
